From PubChem BioAssay AID504401 (The Scripps Research Institute Molecular Screening Center, 2011)
Unmarked numbers belong to inactive results. No rule for the calls is given here.

Test system: Potassium Channel KATP
Test: CYP450 and receptor off-target profile – biochemical, Ricerca HitProfilingScreen, selectivity assay for GPR7 antagonist project, late-stage follow-up (AID 504401)
Conditions: Ricerca radioligand binding and CYP450 panel, at 10 µM, hits give high values

COc1ccc(Oc2c(Cl)cnn(-c3cc(C)cc(C)c3)c2=O)cc1
inhibition: 11%
